Screening results from PubChem BioAssay.
This excerpt belongs to a sample that is enriched for hits.
USP2a inh: qHTS Assay for Inhibitors of Ubiquitin-specific Protease USP2a Using CHOP2 as the Reporter. AID 463254, 2010. 330,000 tested, 0.01% active. Potency, µM (series often up to 38.3 µM), inactives show top-dose activity change, negative = inhibition, hits mostly inhibitors. USP2 core, Ub-CHOP2 coupled fluorogenic reporter, 485/531. Ubiquitin carboxyl-terminal hydrolase 2 (Homo sapiens), O75604;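 further: plate controls were DMSO wells for no effect and full inhibition by NEM control for full effect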
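Cell-free coupled assay: 10nM USP2 core preincubated 30min RT with compound in Tris-HCl pH 8.0/CaCl2/CHAPS buffer, then 25nM Ub-CHOP2 and 25nM reporter substrate; fluorescence (Ex 485/Em 531) read after 60min RT, normalized to NEM inhibition, concentration-response curves fitted.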
GALK inh: qHTS Assay for Inhibitors of Human Galactokinase (GALK); P51570; Purified GALK, Kinase-Glo residual ATP luminescence; Potency, µM (series often up to 57.5 µM), for the others: at the highest dose activity change, negative = inhibition, usual class: inhibitors; 270,000 tested, 0.007% active; AID 1868, 2009; further: on the % scale 0 is the no-effect control and ±100 the full control effect
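5 nM enzyme, 35 uM ATP, 100 uM galactose, 20 mM HEPES pH8.0, 5 mM MgCl2; 1 h RT; residual ATP by Kinase-Glo Plus luminescence, qHTS format.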
Eya2 phos inh: qHTS Assay for Inhibitors of the Phosphatase Activity of Eya2; 330,000 tested, 0.006% active; recombinant Eya2, OMFP fluorescence dephosphorylation (OMFP is methylfluorescein phosphate); Potency, µM (series often up to 76.9 µM), for the others: at the highest dose activity, negative = inhibition, usual class: inhibitors; Protein phosphatase EYA2 (Homo sapiens), O00167; further: on the % scale 0 is the no-effect control and ±100 the full control effect
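Eya2 (0.2 uM) preincubated 10 min at ambient with compound, then OMFP substrate added at 50 uM; 10 min reaction in 50 mM HEPES pH 7.5, 50 mM NaCl, 5 uM MgCl2, 0.05% BSA, 1 mM DTT. Fluorescence read at Ex 485/Em 525 nm.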
ClpP mod: qHTS Assay for Activators of ClpP. ATP-dependent Clp protease proteolytic subunit (Bacillus subtilis (strain 168)), P80244. purified B. subtilis ClpP, FRET peptide cleavage, 20 min. Potency, µM (top dose mostly 57.5 µM), for the others: top-dose activity change, negative = active. 340,000 tested, 1.9% active. AID 651965, 2013; active means well fitted falling curve with a large enough effect; inconclusive means small, poorly fitted or top-dose-only effect; inactive means no such curve, though single readings can be large or run the other way; further: the source files actives as falling curves though it sought activators and does not explain the sign; nearly all actives have a fitted effect of over 65% in size
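ClpP 10 microg/mL final, pH 8 Tris/KCl buffer with BSA, glycerol, Tween-20; compound pinned in; FRET-FV substrate; RT 20 min; Ex320/Em430; ΔFRET vs ADEP 5.8 microM, DMSO, no enzyme.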
Starred values were filed as active, the others as inactive; ? = inconclusive; . = not tested or not shown; ! = repeats disagree; [ ] = dose if it differs, or a comment. Unless noted, the call rests on the fitted dose curve; in most records, active means well fitted inhibition curve with a large enough effect; inconclusive means small, poorly fitted or top-dose-only effect, or effect the other way; inactive means flat fitted curve, though single readings scatter. Potency means the concentration at half of the fitted maximal effect.

SMILES | USP2a inh | GALK inh | Eya2 phos inh | ClpP mod
COC(=O)CSc1nc(N2CCOCC2)c2c(c1C#N)CCCC2 | 2% | -2% | 12% | -6%
CCN(c1cccc(C)c1)S(=O)(=O)c1ccc2[nH]c(=O)c(=O)[nH]c2c1 | 3% | 1% | -2% | 22µM*
COc1ccc(/C=C/c2nnc(NC(=O)COc3ccccc3)s2)cc1 | 5% | 4% | 1% | .
Cc1ccccc1NC(=O)Nc1ccc2nc(N3CCN(C)CC3)cc(C)c2c1 | . | . | . | -1%
COc1cc(/C=N/NC(=O)CCN2CCN(C)CC2)cc2c1OCO2 | -1% | -2% | -24% | 16µM*
COc1ccc(N2CCN(C(=O)c3cn(C4CCCC4)c(=O)c4c3c3ccccc3n4C)CC2)cc1 | 5% | 6% | 14% | 1%
Cc1cc(C)n2nc(SCC(=O)N(Cc3ccccc3)C3CCS(=O)(=O)C3)nc2n1 (stereo not given) | -3% | -1% | -8% | .
CC1(C)Cc2c(c(-c3ccco3)nc3sc4c(NCC5CCCO5)ncnc4c23)CO1 (stereo not given) | -1% | 2% | -16% | 16µM*
Cc1nonc1NC(=O)CSc1nc(C2CCCCC2)nc2ccccc12 | -10% | 0% | -5% | -1%
CCOC(=O)c1nn(-c2ccccc2C)c2nc(-c3ccc(C)cc3)c(C#N)c(=O)n12 | . | -3% | . | 35µM*
CCOC(=O)c1ccc(NC(=S)N(CCCN2CCCC2)Cc2cccs2)cc1 | 2% | -1% | -3% | .
COc1ccc(-c2nn3c(-c4ccco4)nnc3s2)cc1OC | -3% | 0% | -12% | -5%
O=C(Cn1c2[n+](c3ccccc31)CC(O)CS2)c1ccccc1 (stereo not given) | -1% | -3% | 10% | 3.2µM*
Cc1noc(/C=C/Nc2ccc(F)cc2F)c1[N+](=O)[O-] | 2% | 2% | 4% | .
Cc1ccc(N2C(=O)CC(c3ccsc3)C3=C2CC(C)(C)CC3=O)cc1 (stereo not given) | 2% | -1% | 1% | 1%
COc1ccccc1N1CCN(C(=O)c2ccc(-c3nc4ccccc4s3)o2)CC1 | 4% | . | 14% | -5%
Cc1c(C(=O)Nc2cccc(Cl)c2)oc2ccc(S(=O)(=O)N(C)C3CCCCC3)cc12 | . | . | . | 20µM*
CC(C)(C)c1nc2c(C#N)c(-c3ccc(Cl)cc3)ccn2n1 | -7% | -2% | -10% | 28µM*
O=C(O)CCCC(=O)Nc1cccc(-c2nc3ccccc3[nH]2)c1 | -1% | 6% | 0% | 25µM*
CCc1nc2ccc(C(=O)Nc3cccc(NS(C)(=O)=O)c3)cn2c1N(CCC(C)C)CCN(C)C | . | . | . | 1%
COc1ccc(OCc2nc3c4c(ncn3n2)-c2ccccc2CC42CCCC2)cc1 | 4% | -3% | -9% | 28µM*
CCN=C1S/C(=C\c2ccc(OC)c(OCC)c2)C(=O)N1CC | 1% | 1% | 1% | .
COc1ccc(OCCN(C)CC(=O)Nc2c(C)cccc2C)cc1 | -2% | -2% | -25% | 20µM*
O=C(CCc1nc(-c2ccccc2)c(-c2ccccc2)o1)OCc1ccc(Cl)cc1 | 0% | -3% | -5% | 32µM*
Cc1cc(N2CCCN(C)CC2)nc2cc(Cl)ccc12 | -1% | -1% | 8%[15.4 µM] | 32µM*
SMILES | USP2a inh | GALK inh | Eya2 phos inh | ClpP mod
CCC(CC)C(=O)NCc1ccc2c(c1)cc(C)n2C | 0% | -5% | 19% | -14%
COc1ccc(NC(=O)CSc2ccc(-c3ccco3)nn2)cc1 | 2% | 4% | 10% | 1%
Cc1nc(Cl)sc1C(=O)Nc1ccc(Cl)cc1 | 0% | . | -9% | 28µM*
OC(CNc1ccnc2cc(Cl)ccc12)CNC1CCCCC1 (stereo not given) | . | . | . | 28µM*
CCOc1cc(CNC(=O)Cn2c(-c3cccs3)cc3cc(F)ccc32)ccc1OC | . | . | . | 25µM*
CCN(CC)CCNc1ccnc2cc(Cl)ccc12 | 1% | 2% | -19% | 32µM*
COc1ccc2nc3oc(C(=O)N4CCCCC4)cc3cc2c1 | 2% | -3% | -12% | 28µM*
CCNC(=O)C1(C)CCN(C(=O)c2ccc3snnc3c2)C1 (stereo not given) | . | . | . | 0%
COCCn1cc(C(=O)N2CCC(C)CC2)c2c3ccccc3n(C)c2c1=O | -8% | -1% | 8% | 16µM*
O=C(NCCN1CCCCC1)c1cc2ccccc2[nH]1 | 3% | 2% | 20% | 18µM*
COc1ccc(-c2oc3ncn4nc(COc5ccccc5)nc4c3c2-c2ccc(OC)cc2)cc1 | 1% | 0% | -1% | -44%
Cc1cccc[n+]1CC(=O)c1ccc(Cl)cc1 | . | . | . | -7%
Cc1c(Cl)cccc1NC(=O)CCS(=O)(=O)c1cccc2nonc12 | 2% | 1% | -12% | .
CCOC(=O)c1ccc(NC(=S)N(CCCN2CCN(CC)CC2)Cc2ccco2)cc1 | 4% | 9% | -4% | -2%
COc1ccc2c(-c3ccc(OCCN4CCCCC4)cc3)c(-c3ccccc3OC)sc2c1 | 3% | . | -12% | 5%
CCOC(=O)C1CCN(S(=O)(=O)c2ccc(-c3cc(C(F)(F)F)n(C)n3)s2)CC1 | 0% | 0% | -17% | -14%
COCCNc1nc(NCC2CCCCC2)c2sc(-c3ccccc3)cc2n1 | . | . | . | 25µM*
COc1ccccc1CC(=O)Nc1ccc(O)cc1C(=O)O | -1% | 0% | -9% | 18µM*
COC(=O)c1ccc2c(=O)[nH]c(CN3c4ccccc4CC3C)nc2c1 (stereo not given) | 0% | -2% | -10% | -14%
COCCn1c(-c2ccc(Cl)cc2)nc2c(c(=O)c3ccccc3n2C)c1=O | 0% | 2% | -14% | .
FC(F)(F)c1cc(-c2ccccc2)nc2ncnn12 | 0% | 0% | 0% | 28µM*
O=C(NCc1ccccc1)c1nn(-c2ccccc2)nc1CO | . | . | . | 32µM*
O=C(CC1C(=O)NCCN1Cc1ccccc1C(F)(F)F)NC1CCCCCC1 (stereo not given) | -3% | 6% | 6% | -5%
CCCCCCCNC(=O)COc1ccc2c(c1)C(=O)CC(C)(C)O2 | -10% | 4% | -32% | 28µM*
N=c1c(C(=O)NC2CCCC2)cc2c(=O)n3ccccc3nc2n1C1CCCC1 | 2% | -2% | -5% | 3.2µM*
SMILES | USP2a inh | GALK inh | Eya2 phos inh | ClpP mod
CCN(CC)S(=O)(=O)c1ccc(Nc2cc(C)nc3ncnn23)cc1 | 0% | 2% | 7% | -1%
O=C(NCCN1CCCC1)c1ccccc1Cl | 2% | 4% | 1% | 1%
COc1cc(NC(=O)C2CC(=O)N(Cc3ccco3)C2)c(OC)cc1Cl (stereo not given) | 1% | . | 10% | 1%
O=C(CC1(O)C(=O)N(CCc2ccccc2)c2ccccc21)c1ccccn1 (stereo not given) | 0% | -2% | -4% | .
CCS(=O)(=O)N1N=C(c2ccc(C)cc2)CC1c1cc2ccc(OC)cc2nc1Cl (stereo not given) | . | . | . | -17%
CCc1ccc2occ(CC(=O)Nc3c(C(=O)c4ccccc4)oc4ccccc34)c2c1 | . | . | . | 22µM*
Cc1c(Cl)cccc1-n1nc(C)c2c(C(=O)NCc3ccccc3)cc(C3CC3)nc21 | . | . | . | 13µM*
